Test results from publication PMC7862700, “An all-to-all approach to the identification of sequence-specific readers for epigenetic DNA modifications on cytosine”.

Tests used:
Assay in all cases: DAPPL (digital affinity profiling via proximity ligation, sequencing); 10 mM Tris-HCl pH 7.5, 50 mM NaCl, 1 mM DTT, 4% glycerol, room temperature, 30 min; GST-TFs on glutathione beads, 16-mer random dsDNA library, 0.1% formaldehyde crosslink after washing; high values mean tight binding
FLI1 = target: T1, FLI1 (Homo sapiens, UniProt Q01543 1-452); details: protein: recombinant; tags: N-terminal GST; dsDNA, one strand shown
T1 sequence: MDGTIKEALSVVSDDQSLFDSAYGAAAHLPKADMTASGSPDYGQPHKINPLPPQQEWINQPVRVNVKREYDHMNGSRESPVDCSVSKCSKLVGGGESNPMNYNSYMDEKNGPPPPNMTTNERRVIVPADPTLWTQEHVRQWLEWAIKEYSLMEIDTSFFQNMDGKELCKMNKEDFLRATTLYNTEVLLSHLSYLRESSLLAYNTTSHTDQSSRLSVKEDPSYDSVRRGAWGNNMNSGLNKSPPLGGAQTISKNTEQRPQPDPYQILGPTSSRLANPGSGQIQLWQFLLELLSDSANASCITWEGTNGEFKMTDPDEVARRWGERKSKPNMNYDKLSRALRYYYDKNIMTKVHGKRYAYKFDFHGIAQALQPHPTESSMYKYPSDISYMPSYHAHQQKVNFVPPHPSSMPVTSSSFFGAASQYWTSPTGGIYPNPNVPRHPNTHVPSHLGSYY
Procedure, shortened: (§1)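 Human transcription factors fused to GST were expressed in yeast, captured on glutathione beads, given DNA barcodes and pooled with a GST-only negative control. Pools were incubated with 200 nmole of a 16-mer random double-stranded DNA library in Tris/NaCl/DTT/glycerol buffer at room temperature for 30 min. They were then washed, crosslinked with 0.1% formaldehyde, proximity-ligated (BsaI/T4 ligase, 1 h, 37 °C), PCR-amplified and sequenced on an Illumina NextSeq500. Binding signal is each 6-mer's read frequency for a factor divided by its frequency for the GST control.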

ELK1 = target: T2, ELK1 (Homo sapiens, UniProt P19419 1-428); details: protein: recombinant; tags: N-terminal GST; dsDNA, one strand shown
T2 sequence: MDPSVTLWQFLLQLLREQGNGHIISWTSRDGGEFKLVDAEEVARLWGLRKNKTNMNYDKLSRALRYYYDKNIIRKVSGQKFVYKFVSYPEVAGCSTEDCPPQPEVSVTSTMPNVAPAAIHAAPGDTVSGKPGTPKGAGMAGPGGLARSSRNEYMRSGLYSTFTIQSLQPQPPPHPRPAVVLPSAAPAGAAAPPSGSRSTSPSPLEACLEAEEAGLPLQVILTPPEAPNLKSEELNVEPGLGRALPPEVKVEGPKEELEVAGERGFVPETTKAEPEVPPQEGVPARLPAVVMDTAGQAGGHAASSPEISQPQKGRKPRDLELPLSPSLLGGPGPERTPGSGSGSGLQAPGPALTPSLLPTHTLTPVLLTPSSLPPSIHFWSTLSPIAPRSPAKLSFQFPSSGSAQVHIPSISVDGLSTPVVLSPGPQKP
Procedure, shortened: as §1

GABPA = target: T3, GABPA (Homo sapiens, UniProt Q06546 1-454); details: protein: recombinant; tags: N-terminal GST; dsDNA, one strand shown
T3 sequence: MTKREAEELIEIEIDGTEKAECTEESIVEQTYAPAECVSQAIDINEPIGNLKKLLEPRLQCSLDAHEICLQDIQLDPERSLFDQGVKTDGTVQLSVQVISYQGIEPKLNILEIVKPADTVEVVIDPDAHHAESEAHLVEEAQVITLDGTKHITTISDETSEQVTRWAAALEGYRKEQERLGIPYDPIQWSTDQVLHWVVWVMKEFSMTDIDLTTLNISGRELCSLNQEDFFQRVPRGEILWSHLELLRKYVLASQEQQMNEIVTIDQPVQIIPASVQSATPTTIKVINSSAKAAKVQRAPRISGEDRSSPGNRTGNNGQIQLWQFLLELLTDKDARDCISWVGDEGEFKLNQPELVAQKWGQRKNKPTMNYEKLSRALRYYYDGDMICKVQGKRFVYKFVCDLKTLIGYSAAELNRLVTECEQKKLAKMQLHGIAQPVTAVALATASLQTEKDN
Procedure, shortened: as §1

ERG = target: T4, ERG (Homo sapiens, UniProt P11308 1-479); details: protein: recombinant; tags: N-terminal GST; dsDNA, one strand shown
T4 sequence: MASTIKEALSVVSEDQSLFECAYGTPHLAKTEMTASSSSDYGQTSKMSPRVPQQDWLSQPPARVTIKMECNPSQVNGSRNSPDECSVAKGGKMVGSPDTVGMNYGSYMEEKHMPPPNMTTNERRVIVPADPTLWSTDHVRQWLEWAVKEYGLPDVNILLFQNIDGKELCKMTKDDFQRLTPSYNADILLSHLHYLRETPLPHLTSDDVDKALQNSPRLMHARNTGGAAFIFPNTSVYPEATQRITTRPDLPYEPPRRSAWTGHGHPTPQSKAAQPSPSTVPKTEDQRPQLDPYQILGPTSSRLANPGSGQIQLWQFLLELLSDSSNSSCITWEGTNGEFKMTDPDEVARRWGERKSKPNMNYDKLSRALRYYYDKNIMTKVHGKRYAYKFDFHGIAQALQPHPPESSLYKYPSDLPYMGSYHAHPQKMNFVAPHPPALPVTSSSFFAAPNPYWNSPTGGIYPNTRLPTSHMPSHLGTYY
Procedure, shortened: as §1

ELF1 = ELF1 (Homo sapiens, UniProt P32519 1-619); details: protein: recombinant; tags: N-terminal GST; dsDNA, one strand shown
Procedure, shortened: as §1

EHF = target: T5, EHF (Homo sapiens, UniProt Q9NZC4 1-300); details: protein: recombinant; tags: N-terminal GST; dsDNA, one strand shown
T5 sequence: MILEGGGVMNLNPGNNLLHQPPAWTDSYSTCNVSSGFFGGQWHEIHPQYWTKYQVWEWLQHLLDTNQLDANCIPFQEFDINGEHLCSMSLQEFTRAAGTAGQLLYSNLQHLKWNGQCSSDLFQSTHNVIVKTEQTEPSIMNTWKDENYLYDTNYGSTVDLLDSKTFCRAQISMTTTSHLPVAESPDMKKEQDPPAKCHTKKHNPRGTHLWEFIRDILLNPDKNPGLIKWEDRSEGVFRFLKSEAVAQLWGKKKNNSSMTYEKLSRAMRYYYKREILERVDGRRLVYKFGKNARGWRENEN
Procedure, shortened: as §1

SPI1 = SPI1 (Homo sapiens, UniProt P17947 1-270); details: protein: recombinant; tags: N-terminal GST; dsDNA, one strand shown
Procedure, shortened: as §1

SPIB = SPIB (Homo sapiens, UniProt Q01892 1-262); details: protein: recombinant; tags: N-terminal GST; dsDNA, one strand shown
Procedure, shortened: as §1

ELK3 = target: T6, ELK3 (Homo sapiens, UniProt P41970 1-407); details: protein: recombinant; tags: N-terminal GST; dsDNA, one strand shown
T6 sequence: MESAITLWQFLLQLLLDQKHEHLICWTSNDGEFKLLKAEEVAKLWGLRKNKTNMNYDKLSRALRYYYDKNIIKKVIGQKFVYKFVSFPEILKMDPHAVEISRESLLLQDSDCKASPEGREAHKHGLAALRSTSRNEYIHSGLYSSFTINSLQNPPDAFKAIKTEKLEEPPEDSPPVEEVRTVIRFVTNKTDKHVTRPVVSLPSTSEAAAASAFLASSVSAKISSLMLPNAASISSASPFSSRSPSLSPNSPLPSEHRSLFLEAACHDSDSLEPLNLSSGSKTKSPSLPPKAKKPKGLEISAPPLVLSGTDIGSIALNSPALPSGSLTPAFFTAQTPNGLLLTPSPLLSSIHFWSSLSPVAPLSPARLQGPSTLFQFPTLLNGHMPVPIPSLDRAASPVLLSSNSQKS
Procedure, shortened: as §1

FEV = target: T7, FEV (Homo sapiens, UniProt Q99581 1-238); details: protein: recombinant; tags: N-terminal GST; dsDNA, one strand shown
T7 sequence: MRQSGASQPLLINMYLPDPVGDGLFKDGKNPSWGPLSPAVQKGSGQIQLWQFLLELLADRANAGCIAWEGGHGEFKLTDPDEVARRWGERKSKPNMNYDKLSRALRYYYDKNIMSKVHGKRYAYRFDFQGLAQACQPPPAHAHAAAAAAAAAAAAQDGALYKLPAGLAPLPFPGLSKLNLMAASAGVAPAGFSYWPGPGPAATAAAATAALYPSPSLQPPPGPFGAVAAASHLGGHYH
Procedure, shortened: as §1

ETV5 = ETV5 (Homo sapiens, UniProt P41161 1-510); details: protein: recombinant; tags: N-terminal GST; dsDNA, one strand shown
Procedure, shortened: as §1

HSF1 = HSF1 (Homo sapiens, UniProt Q00613 1-529); details: protein: recombinant; tags: N-terminal GST; chain copies: 3; dsDNA, one strand shown
Procedure, shortened: as §1

SPIC = target: T8, SPIC (Homo sapiens, UniProt Q8N5J4 1-248); details: protein: recombinant; tags: N-terminal GST; dsDNA, one strand shown
T8 sequence: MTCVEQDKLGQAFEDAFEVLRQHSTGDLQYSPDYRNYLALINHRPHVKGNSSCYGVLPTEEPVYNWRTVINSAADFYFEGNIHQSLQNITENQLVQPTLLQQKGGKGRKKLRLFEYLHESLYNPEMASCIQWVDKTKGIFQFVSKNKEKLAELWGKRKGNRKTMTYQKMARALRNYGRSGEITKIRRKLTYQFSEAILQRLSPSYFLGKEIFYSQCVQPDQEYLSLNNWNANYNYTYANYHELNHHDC
Procedure, shortened: as §1

ELF4 = ELF4 (Homo sapiens, UniProt Q99607 1-663); details: protein: recombinant; tags: N-terminal GST; dsDNA, one strand shown
Procedure, shortened: as §1

ELK4 = target: T9, ELK4 (Homo sapiens, UniProt P28324-2 1-405); details: protein: recombinant; tags: N-terminal GST; dsDNA, one strand shown
T9 sequence: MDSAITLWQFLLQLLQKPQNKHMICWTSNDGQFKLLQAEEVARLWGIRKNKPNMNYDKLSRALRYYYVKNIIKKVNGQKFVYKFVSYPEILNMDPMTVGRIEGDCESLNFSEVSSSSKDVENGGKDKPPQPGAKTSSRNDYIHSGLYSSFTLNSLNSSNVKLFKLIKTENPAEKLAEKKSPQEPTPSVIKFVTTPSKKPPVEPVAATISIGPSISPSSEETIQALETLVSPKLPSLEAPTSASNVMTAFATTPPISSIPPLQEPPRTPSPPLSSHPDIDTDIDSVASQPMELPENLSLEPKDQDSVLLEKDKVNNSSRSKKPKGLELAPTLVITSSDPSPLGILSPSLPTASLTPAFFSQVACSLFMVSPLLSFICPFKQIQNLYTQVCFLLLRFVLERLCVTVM
Procedure, shortened: as §1

ETV2 = target: T10, ETV2 (Homo sapiens, UniProt O00321 1-342); details: protein: recombinant; tags: N-terminal GST; dsDNA, one strand shown
T10 sequence: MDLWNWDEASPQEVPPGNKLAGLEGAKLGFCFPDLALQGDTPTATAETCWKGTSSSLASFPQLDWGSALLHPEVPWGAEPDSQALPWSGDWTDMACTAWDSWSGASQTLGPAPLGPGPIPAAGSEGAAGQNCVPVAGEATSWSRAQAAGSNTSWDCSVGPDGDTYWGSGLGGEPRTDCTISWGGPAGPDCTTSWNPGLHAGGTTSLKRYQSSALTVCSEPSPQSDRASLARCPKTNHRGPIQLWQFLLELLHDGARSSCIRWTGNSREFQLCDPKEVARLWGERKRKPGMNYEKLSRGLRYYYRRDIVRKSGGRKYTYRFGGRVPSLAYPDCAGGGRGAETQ
Procedure, shortened: as §1

ELF3 = target: T11, ELF3 (Homo sapiens, UniProt P78545 1-371); details: protein: recombinant; tags: N-terminal GST; dsDNA, one strand shown
T11 sequence: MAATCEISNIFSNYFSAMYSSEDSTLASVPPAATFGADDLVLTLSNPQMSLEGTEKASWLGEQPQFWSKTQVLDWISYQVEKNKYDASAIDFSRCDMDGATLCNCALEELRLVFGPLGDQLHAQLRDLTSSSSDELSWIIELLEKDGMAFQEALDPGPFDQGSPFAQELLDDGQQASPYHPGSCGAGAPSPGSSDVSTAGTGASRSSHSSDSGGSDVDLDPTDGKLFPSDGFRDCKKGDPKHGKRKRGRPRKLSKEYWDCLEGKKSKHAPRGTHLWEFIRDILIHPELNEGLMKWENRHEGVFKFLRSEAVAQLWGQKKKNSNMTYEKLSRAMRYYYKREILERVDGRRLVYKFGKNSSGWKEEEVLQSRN
Procedure, shortened: as §1

CRX = CRX (Homo sapiens, UniProt O43186 1-299); details: protein: recombinant; tags: N-terminal GST; dsDNA, one strand shown
Procedure, shortened: as §1

ETV1 = ETV1 (Homo sapiens, UniProt P50549 1-477); details: protein: recombinant; tags: N-terminal GST; dsDNA, one strand shown
Procedure, shortened: as §1

Chain of ELF4 (Q99607 whole entry): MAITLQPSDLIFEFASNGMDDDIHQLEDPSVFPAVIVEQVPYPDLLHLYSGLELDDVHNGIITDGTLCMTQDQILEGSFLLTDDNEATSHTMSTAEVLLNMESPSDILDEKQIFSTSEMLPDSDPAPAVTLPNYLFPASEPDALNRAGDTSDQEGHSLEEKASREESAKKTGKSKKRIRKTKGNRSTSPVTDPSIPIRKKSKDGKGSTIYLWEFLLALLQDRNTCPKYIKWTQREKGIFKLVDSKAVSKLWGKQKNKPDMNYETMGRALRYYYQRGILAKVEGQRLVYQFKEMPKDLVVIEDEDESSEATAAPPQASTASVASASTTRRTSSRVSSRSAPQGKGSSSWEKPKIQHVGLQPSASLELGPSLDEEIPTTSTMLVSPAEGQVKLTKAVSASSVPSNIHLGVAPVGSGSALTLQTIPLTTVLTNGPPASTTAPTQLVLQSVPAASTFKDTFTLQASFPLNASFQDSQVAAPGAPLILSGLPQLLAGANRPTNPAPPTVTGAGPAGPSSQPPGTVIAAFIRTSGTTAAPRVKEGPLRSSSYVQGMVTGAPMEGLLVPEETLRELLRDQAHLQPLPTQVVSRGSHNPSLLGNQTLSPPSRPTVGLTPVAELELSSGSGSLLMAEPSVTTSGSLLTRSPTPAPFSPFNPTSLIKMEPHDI
Chain of ELF1 (P32519 whole entry): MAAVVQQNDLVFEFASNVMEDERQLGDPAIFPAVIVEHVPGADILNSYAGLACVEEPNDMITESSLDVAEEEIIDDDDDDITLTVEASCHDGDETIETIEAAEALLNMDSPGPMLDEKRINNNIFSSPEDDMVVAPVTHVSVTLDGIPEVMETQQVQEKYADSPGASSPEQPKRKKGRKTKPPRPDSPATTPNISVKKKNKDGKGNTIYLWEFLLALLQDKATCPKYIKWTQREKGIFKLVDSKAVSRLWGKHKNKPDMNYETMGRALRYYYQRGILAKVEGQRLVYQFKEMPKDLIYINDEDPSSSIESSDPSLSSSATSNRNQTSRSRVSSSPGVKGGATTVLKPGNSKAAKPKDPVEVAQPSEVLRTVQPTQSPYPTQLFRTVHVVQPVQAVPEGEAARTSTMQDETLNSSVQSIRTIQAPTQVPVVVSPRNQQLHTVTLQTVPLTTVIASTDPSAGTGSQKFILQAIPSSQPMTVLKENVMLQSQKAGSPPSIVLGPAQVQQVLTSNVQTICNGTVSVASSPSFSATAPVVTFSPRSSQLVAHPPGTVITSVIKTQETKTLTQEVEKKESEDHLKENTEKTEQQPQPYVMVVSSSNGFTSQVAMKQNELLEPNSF
Chain of SPIB (Q01892 whole entry): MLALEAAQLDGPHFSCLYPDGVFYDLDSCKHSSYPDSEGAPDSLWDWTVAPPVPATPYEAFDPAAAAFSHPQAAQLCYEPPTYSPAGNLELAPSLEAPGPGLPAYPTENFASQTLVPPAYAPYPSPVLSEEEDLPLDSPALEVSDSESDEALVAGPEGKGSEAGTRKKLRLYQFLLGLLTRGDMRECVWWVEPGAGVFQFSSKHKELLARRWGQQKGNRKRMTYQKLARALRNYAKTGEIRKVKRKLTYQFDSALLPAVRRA
Chain of ETV1 (P50549 whole entry): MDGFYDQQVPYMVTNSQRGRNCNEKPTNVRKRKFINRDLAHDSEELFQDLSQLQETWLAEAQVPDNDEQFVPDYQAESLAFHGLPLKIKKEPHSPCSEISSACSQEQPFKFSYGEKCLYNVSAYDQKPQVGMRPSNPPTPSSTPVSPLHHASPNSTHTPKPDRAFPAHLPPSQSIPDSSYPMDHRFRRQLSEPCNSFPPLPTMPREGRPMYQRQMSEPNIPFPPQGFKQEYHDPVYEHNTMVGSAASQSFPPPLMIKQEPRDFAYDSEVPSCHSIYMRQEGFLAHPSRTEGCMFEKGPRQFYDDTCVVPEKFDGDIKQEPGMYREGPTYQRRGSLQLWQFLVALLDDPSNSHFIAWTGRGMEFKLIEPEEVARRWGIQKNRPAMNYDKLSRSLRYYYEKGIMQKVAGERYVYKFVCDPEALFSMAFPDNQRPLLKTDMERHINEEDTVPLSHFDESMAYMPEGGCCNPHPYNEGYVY
Chain of ETV5 (P41161 whole entry): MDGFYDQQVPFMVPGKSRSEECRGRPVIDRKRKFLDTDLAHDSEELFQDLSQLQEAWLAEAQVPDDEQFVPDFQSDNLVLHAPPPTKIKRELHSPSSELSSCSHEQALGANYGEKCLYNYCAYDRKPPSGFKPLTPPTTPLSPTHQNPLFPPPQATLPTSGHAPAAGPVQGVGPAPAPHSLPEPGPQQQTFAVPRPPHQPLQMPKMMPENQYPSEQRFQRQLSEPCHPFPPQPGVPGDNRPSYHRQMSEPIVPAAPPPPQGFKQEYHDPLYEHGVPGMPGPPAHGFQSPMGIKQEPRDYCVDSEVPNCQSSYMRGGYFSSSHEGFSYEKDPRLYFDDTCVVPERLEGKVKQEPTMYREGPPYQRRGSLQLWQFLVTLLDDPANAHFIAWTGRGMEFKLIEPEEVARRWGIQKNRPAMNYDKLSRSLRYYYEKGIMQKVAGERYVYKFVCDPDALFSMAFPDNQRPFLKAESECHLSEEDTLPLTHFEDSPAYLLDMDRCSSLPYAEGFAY
Chain of CRX (O43186 whole entry): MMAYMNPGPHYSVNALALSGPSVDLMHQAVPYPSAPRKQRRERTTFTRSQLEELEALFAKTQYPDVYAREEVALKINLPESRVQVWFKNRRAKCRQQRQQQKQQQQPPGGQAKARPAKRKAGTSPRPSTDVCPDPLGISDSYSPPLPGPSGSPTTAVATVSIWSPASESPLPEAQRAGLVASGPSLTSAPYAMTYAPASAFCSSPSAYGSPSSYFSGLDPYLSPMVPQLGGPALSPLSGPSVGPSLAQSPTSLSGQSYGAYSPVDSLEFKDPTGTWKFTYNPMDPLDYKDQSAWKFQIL
Chain of HSF1 (Q00613 whole entry): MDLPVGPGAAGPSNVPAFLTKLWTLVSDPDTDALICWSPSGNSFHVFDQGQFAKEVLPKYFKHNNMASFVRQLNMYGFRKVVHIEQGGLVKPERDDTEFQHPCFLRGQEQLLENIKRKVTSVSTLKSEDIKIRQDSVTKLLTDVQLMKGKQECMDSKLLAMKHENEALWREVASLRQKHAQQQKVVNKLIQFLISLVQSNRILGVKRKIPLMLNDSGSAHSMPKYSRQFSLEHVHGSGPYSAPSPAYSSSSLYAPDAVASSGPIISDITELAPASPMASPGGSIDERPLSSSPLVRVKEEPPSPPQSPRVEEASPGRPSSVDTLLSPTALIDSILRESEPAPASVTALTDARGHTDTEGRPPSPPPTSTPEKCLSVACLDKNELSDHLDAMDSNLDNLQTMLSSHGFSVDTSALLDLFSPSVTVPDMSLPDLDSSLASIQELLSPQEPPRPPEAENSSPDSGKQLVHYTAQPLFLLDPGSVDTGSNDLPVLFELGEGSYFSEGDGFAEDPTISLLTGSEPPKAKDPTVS

GCTTCA
binding signal (FLI1): 1.35 fold enrichment (6-mer frequency, TF over GST control)
binding signal (ELK1): 1.39 fold enrichment (6-mer frequency, TF over GST control)
binding signal (GABPA): 1.28 fold enrichment (6-mer frequency, TF over GST control)
binding signal (ERG): 1.34 fold enrichment (6-mer frequency, TF over GST control)
binding signal (ELF1): 1.33 fold enrichment (6-mer frequency, TF over GST control)
binding signal (EHF): 1.4 fold enrichment (6-mer frequency, TF over GST control)
binding signal (SPI1): 1.24 fold enrichment (6-mer frequency, TF over GST control)
binding signal (SPIB): 1.31 fold enrichment (6-mer frequency, TF over GST control)
binding signal (ELK3): 1.27 fold enrichment (6-mer frequency, TF over GST control)
binding signal (FEV): 1.27 fold enrichment (6-mer frequency, TF over GST control)
binding signal (ETV5): 1.24 fold enrichment (6-mer frequency, TF over GST control)
binding signal (HSF1): 1.23 fold enrichment (6-mer frequency, TF over GST control)
binding signal (SPIC): 1.3 fold enrichment (6-mer frequency, TF over GST control)
binding signal (ELF4): 1.29 fold enrichment (6-mer frequency, TF over GST control)
binding signal (ELK4): 1.36 fold enrichment (6-mer frequency, TF over GST control)
binding signal (ETV2): 1.29 fold enrichment (6-mer frequency, TF over GST control)
binding signal (ELF3): 1.31 fold enrichment (6-mer frequency, TF over GST control)
binding signal (CRX): 1.1 fold enrichment (6-mer frequency, TF over GST control)
binding signal (ETV1): 1.23 fold enrichment (6-mer frequency, TF over GST control)
